The full data set covers some 8,800 targets. This sample favours those with a hit. About 0.5% of all pairs of compound and target were hits.
Experiments:
Experiment in all cases: log2 fold change, soluble protein after heating vs DMSO (PISA); higher = thermal stabilisation; K562 lysate, 10 uM; active = over 0.2 and 3.5 SD of the protein, either way, in both replicates (recomputed)
[1] = compound: C=CC(=O)N1CCC[C@@H](n2nc(-c3ccc(Oc4ccccc4)cc3)c3c(N)ncnc32)C1 [ibrutinib]
Outline: (§1)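 Thermal stability, expressed as log-two fold change relative to solvent controls, is given from duplicates. Crude K562 extract in PBS pH 7.4 with 1 mM MgCl2, at 1 mg/mL protein, was treated with 10 μM compound for 30 min and heated in aliquots for 3 min across 48°C-58°C. After pooling, adjustment to 0.5% NP-40 at 4°C and centrifugation at 21,000xg for 90 min, supernatant protein was measured by TMTpro 16plex LC-MS/MS with channel sums equalised.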

[2] = compound: CC(=O)c1cnc2ccc(-c3cc(Cl)c(O)c(Cl)c3)nc2c1N[C@H]1CC[C@H](CN(C)C)CC1
Outline: as §1

[3] = compound: CC(C)(C)Cn1c(N)nc2ccc(-c3[nH]c(C(C)(C)C)nc3-c3ccc(F)cc3)nc21 [ralimetinib]
Outline: as §1

[4] = compound: CC(C)(O)CC(=O)NCCn1ccc2ncnc(Nc3ccc(Oc4cccc(C(F)(F)F)c4)c(Cl)c3)c21
Outline: as §1

[5] = compound: CC(C)C1=C2N=C(C=C(N2N=C1)NCC3=CC=CC=C3)NCCCCCCN
Outline: as §1

[6] = compound: CC1=C(C(CC(=O)N1)C2=CC=C(C=C2)C(F)(F)F)C(=O)NC3=C(C=C4C(=C3)C=NN4)F
Outline: as §1

[7] = compound: CC1=C(C2=C(C=C1)C(=O)C3=CC=CC=C3N2CCCN)C
Outline: as §1

[8] = compound: CC1=C(C=C(C=C1)NC(=O)C2=CC(=CC=C2)C(C)(C)C#N)NC3=CC4=C(C=C3)N=CN(C4=O)C
Outline: as §1

[9] = compound: CC1=C(C=C(C=C1)NC(=O)C2=CC(=CC=C2)N(C)C)NC(=O)C3=CC=C(C=C3)O
Outline: as §1

[10] = compound: CC1=CC=C(C=C1)SC2=C3C=C(SC3=CN=C2)C(=O)N
Outline: as §1

Measured: log2 fold change

DDB2 (UniProt Q92466)
inactive: [1] 0.075 | [2] -0.016 | [3] 0.009 | [4] -0.033 | [5] -0.007 | [6] 0.091 | [7] -0.003 | [8] 0.009 | [9] 0 | [10] 0.01

DNAJC5 (UniProt Q9H3Z4)
UniProt Q9H3Z4, sequence (Q9H3Z4 whole entry, looked up): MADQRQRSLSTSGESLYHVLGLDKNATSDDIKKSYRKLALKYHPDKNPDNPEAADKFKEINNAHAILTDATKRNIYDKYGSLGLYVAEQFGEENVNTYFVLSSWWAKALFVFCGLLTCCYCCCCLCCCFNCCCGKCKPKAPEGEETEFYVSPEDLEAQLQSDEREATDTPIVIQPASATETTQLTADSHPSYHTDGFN
inactive: [1] -0.029 | [2] -0.072 | [3] -0.013 | [4] -0.043 | [5] -0.044 | [6] 0.06 | [7] -0.008 | [8] 0.048 | [9] -0.036 | [10] -0.116

COG2 (UniProt Q14746)
inactive: [1] -0.029 | [2] -0.023 | [3] 0.017 | [4] -0.017 | [5] 0 | [6] 0.023 | [7] -0.035 | [8] -0.019 | [9] 0.062 | [10] -0.009

CNIH4 (UniProt Q9P003)
inactive: [1] 0.13 | [2] -0.014 | [3] 0.006 | [4] -0.152 | [5] 0.278 | [6] 0.066 | [7] -0.115 | [8] -0.008 | [9] 0.211 | [10] -0.024

CTPS1 (UniProt P17812)
inactive: [1] -0.045 | [2] 0.01 | [3] -0.017 | [4] -0.015 | [5] -0.022 | [6] -0.012 | [7] 0.024 | [8] 0.004 | [9] 0.017 | [10] 0.02

DAZAP1 (UniProt Q96EP5)
UniProt Q96EP5, sequence (Q96EP5 whole entry, looked up): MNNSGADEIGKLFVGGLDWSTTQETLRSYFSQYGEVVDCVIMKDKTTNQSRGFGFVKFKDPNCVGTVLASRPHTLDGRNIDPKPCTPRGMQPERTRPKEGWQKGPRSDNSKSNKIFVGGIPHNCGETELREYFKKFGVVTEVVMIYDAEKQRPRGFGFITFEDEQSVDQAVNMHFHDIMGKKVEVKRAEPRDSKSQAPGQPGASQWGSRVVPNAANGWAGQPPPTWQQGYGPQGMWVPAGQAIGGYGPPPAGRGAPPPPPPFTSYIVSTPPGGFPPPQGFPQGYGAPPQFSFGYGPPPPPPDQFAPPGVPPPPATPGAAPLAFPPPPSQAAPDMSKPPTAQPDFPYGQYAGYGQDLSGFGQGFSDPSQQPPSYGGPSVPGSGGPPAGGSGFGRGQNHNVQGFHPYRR
active: [8] -0.359
inactive: [1] -0.031 | [2] -0.011 | [3] -0.124 | [4] 0.133 | [5] -0.023 | [6] -0.062 | [7] -0.015 | [9] -0.031 | [10] -0.009

CSNK1E (UniProt P49674)
UniProt P49674, sequence (P49674 whole entry, looked up): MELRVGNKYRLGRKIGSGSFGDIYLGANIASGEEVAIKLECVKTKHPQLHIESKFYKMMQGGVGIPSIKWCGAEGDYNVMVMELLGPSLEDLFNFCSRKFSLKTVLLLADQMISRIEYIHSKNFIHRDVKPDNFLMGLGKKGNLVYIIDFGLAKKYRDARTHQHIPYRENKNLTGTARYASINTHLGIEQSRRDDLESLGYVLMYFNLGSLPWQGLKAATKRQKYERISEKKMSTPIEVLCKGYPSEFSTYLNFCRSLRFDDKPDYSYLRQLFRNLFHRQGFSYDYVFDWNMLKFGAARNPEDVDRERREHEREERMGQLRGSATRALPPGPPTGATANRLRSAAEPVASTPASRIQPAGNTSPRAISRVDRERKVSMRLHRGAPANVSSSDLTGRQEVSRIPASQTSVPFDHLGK
inactive: [1] 0.029 | [2] 0.287 | [3] 0.208 | [4] -0.026 | [5] -0.04 | [6] -0.012 | [7] -0.064 | [8] -0.049 | [9] -0.028 | [10] -0.039

CXXC1 isoform 2 (UniProt Q9P0U4)
UniProt Q9P0U4, sequence (Q9P0U4 whole entry, looked up): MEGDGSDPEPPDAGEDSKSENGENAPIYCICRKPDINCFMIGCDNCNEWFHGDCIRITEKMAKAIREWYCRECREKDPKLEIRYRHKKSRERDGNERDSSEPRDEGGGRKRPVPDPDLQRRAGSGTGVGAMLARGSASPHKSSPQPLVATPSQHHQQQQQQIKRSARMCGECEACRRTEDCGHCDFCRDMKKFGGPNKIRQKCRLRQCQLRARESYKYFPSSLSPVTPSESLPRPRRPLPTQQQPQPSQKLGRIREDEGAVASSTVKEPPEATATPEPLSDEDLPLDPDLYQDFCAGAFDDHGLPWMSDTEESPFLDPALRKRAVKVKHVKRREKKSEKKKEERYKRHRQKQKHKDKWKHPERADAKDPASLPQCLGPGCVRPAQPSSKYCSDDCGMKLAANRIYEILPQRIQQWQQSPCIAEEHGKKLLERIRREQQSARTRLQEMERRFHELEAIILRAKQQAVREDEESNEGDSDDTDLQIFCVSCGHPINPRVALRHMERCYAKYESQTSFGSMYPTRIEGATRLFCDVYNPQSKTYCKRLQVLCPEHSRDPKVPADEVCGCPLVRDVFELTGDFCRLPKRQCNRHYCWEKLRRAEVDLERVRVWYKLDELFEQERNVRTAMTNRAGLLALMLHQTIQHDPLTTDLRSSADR
inactive: [1] -0.034 | [2] -0.078 | [3] 0.013 | [4] -0.089 | [5] -0.005 | [6] -0.01 | [7] 0.082 | [8] 0.004 | [9] 0.061 | [10] -0.155

DHRS3 (UniProt O75911)
inactive: [1] 0.064 | [2] -0.07 | [3] 0.048 | [4] -0.023 | [5] 0.034 | [6] -0.001 | [7] -0.069 | [8] -0.015 | [9] -0.046 | [10] 0.045

CHEK1 (UniProt O14757)
inactive: [1] 0.019 | [2] 0.104 | [3] 0.032 | [4] -0.004 | [5] -0.003 | [6] 0.004 | [7] 0.011 | [8] 0.026 | [9] -0.005 | [10] -0.024

DMAC2L (UniProt Q99766)
inactive: [1] 0.046 | [2] -0.046 | [3] 0.037 | [4] -0.017 | [5] 0.017 | [6] 0.005 | [7] -0.018 | [8] 0.008 | [9] -0.043 | [10] -0.019

CRABP2 (UniProt P29373)
inactive: [1] -0.039 | [2] 0.061 | [3] 0.097 | [4] -0.015 | [5] -0.002 | [6] 0.176 | [7] -0.088 | [8] -0.028 | [9] 0.082 | [10] -0.03

DLD (UniProt P09622)
inactive: [1] 0.003 | [2] 0.003 | [3] -0.006 | [4] -0.016 | [5] -0.013 | [6] -0.03 | [7] -0.006 | [8] 0.049 | [9] -0.007 | [10] 0.004

DENND4A isoform 2 (UniProt Q7Z401)
UniProt Q7Z401, sequence (Q7Z401 whole entry, looked up): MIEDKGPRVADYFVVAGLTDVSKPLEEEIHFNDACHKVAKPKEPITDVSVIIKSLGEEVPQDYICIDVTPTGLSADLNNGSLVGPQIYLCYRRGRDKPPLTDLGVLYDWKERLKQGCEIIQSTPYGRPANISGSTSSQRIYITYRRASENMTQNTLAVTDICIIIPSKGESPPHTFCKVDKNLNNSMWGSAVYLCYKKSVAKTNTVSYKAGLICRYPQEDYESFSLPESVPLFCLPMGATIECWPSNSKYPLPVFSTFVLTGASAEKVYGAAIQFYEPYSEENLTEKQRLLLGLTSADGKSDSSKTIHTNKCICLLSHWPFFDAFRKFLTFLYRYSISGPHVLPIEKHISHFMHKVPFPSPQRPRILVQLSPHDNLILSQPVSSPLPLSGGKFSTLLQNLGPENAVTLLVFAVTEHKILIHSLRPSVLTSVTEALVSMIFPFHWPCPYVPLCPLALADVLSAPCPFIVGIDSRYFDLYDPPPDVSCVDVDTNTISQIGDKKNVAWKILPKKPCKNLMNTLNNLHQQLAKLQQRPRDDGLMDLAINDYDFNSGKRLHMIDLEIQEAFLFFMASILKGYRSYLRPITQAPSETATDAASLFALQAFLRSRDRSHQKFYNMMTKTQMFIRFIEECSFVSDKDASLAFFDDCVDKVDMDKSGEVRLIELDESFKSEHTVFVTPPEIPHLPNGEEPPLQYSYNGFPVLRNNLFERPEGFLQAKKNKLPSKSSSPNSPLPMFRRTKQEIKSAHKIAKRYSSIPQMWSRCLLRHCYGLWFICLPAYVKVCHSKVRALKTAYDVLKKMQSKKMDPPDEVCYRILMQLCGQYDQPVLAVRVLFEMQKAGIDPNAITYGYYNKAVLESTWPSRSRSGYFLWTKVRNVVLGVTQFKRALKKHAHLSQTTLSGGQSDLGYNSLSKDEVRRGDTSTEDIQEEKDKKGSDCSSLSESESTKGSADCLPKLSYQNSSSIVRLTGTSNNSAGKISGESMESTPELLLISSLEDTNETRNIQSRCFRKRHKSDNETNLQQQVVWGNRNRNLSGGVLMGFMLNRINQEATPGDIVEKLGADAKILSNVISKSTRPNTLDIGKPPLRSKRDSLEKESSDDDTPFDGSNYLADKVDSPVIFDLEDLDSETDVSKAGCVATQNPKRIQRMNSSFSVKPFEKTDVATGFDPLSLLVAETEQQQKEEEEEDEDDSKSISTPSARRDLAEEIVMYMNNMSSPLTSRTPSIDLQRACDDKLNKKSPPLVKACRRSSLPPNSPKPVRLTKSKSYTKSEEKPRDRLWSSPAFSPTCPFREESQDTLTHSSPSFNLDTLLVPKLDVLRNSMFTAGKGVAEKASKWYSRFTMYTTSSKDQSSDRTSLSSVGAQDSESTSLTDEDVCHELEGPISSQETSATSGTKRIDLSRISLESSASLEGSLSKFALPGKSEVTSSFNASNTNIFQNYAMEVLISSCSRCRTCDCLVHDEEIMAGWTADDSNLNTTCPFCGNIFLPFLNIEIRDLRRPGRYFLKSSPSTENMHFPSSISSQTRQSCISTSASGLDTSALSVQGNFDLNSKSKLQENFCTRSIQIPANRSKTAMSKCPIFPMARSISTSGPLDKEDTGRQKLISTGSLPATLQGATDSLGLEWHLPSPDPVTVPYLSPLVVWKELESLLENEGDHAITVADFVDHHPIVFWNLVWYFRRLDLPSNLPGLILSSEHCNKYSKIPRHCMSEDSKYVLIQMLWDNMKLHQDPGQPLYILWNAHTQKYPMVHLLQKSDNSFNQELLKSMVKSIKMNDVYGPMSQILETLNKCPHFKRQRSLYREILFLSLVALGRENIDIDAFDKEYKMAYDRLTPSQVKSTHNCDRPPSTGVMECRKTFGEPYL
inactive: [1] 0 | [2] -0.089 | [3] 0.018 | [4] -0.028 | [5] 0.017 | [6] 0.006 | [7] 0.026 | [8] 0.029 | [9] 0.023 | [10] -0.009

COQ8A (UniProt Q8NI60)
active: [2] 0.611
inactive: [1] -0.061 | [3] 0.143 | [4] 0.115 | [5] -0.009 | [6] -0.139 | [7] -0.074 | [8] -0.04 | [9] 0 | [10] -0.068

CIB1 (UniProt Q99828)
inactive: [1] 0.096 | [2] -0.137 | [3] 0.004 | [4] -0.056 | [5] -0.027 | [6] 0.007 | [7] -0.041 | [8] 0.042 | [9] -0.003 | [10] -0.066

DOCK8 (UniProt Q8NF50)
inactive: [1] -0.033 | [2] -0.012 | [3] 0.03 | [4] 0.047 | [5] 0.003 | [6] -0.005 | [7] 0.022 | [8] 0.004 | [9] 0.057 | [10] -0.011

DNM2 (UniProt P50570)
inactive: [1] 0.014 | [2] 0 | [3] 0.013 | [4] 0.013 | [5] 0.018 | [6] 0.011 | [7] 0.024 | [8] -0.016 | [9] 0.006 | [10] 0.004

DOCK7 (UniProt Q96N67)
inactive: [1] -0.117 | [2] -0.009 | [3] 0.077 | [4] -0.054 | [5] 0.021 | [6] 0.03 | [7] -0.078 | [8] 0.009 | [9] 0.065 | [10] -0.028

CXCL14 (UniProt O95715)
inactive: [1] -0.012

DHFR (UniProt P00374)
inactive: [1] -0.013 | [2] 0.155 | [3] -0.058 | [4] 0.016 | [5] 0.024 | [6] -0.018 | [7] -0.013 | [8] -0.029 | [9] 0.025 | [10] 0.033

CMIP (UniProt Q8IY22)
inactive: [1] 0.057 | [2] 0.024 | [3] 0 | [4] 0.004 | [5] -0.011 | [6] 0.001 | [7] -0.021 | [8] 0 | [9] 0.029 | [10] 0.004

COASY isoform 2 (UniProt Q13057)
UniProt Q13057, sequence (Q13057 whole entry, looked up): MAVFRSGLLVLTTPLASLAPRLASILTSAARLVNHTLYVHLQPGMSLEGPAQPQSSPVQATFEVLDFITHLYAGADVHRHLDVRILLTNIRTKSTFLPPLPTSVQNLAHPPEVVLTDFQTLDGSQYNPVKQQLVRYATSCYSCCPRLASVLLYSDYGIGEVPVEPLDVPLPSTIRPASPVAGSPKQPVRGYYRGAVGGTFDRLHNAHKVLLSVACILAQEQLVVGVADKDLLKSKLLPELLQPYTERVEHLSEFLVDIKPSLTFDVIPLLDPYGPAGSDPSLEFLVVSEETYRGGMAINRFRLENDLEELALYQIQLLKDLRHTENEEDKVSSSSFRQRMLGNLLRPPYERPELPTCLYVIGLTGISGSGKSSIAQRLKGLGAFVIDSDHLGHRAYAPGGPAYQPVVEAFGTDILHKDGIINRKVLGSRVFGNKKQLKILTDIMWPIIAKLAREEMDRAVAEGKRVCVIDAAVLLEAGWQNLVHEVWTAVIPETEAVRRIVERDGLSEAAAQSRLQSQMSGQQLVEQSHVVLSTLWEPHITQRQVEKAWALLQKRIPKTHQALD
inactive: [1] 0.024 | [2] -0.015 | [3] 0.103 | [4] 0.002 | [5] -0.003 | [6] 0.013 | [7] -0.001 | [8] -0.013 | [9] 0.037 | [10] 0.014

DENND1B (UniProt Q6P3S1)
inactive: [1] 0.405 | [2] -0.034 | [3] -0.039 | [4] -0.114 | [5] -0.087 | [6] 0.151 | [7] 0.174 | [8] 0.031 | [9] -0.003 | [10] 0.011

CKAP2 (UniProt Q8WWK9)
UniProt Q8WWK9, sequence (Q8WWK9 whole entry, looked up): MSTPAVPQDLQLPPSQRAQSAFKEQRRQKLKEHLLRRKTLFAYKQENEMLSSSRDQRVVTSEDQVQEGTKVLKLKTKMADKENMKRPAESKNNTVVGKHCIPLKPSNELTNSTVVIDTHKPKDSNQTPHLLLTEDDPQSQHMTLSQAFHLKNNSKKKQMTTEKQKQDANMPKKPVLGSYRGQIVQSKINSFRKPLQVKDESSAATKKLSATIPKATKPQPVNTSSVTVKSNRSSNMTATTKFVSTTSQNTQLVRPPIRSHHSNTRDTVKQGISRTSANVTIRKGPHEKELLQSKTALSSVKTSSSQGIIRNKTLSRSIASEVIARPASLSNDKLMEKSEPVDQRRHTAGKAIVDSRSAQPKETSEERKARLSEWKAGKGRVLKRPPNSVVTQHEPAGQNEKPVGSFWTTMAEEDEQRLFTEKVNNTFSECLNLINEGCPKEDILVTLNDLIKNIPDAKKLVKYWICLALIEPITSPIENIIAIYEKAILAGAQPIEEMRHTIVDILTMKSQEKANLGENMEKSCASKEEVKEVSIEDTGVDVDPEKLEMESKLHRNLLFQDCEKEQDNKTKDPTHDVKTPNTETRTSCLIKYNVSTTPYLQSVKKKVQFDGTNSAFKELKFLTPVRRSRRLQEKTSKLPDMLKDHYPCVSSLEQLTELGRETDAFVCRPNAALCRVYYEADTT
inactive: [1] -0.065 | [2] -0.057 | [3] -0.017 | [4] 0.016 | [5] -0.053 | [6] -0.012 | [7] -0.004 | [8] 0.003 | [9] -0.027 | [10] 0.03

CIAO2A (UniProt Q9H5X1)
UniProt Q9H5X1, sequence (Q9H5X1 whole entry, looked up): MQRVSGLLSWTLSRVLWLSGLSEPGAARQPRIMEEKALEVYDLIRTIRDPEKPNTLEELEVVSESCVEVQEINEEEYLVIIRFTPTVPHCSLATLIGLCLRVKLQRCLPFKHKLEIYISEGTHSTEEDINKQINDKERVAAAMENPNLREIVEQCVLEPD
inactive: [1] 0.005 | [2] 0.044 | [3] 0.053 | [4] -0.034 | [5] 0.056 | [6] 0.032 | [7] -0.06 | [8] -0.026 | [9] -0.067 | [10] -0.02

CTNNBL1 (UniProt Q8WYA6)
inactive: [1] 0 | [2] 0.047 | [3] -0.095 | [4] -0.169 | [5] 0.017 | [6] -0.051 | [7] -0.04 | [8] 0.015 | [9] 0.056 | [10] 0.01

DOK1 (UniProt Q99704)
inactive: [1] 0.023 | [2] 0.01 | [3] 0.017 | [4] 0.014 | [5] -0.029 | [6] 0.137 | [7] 0.018 | [8] 0.017 | [9] 0.014 | [10] -0.135

CSPP1 (UniProt Q1MSJ5)
inactive: [1] 0.052 | [2] 0 | [3] 0 | [4] 0.026 | [5] -0.023 | [6] 0 | [7] -0.015 | [8] -0.074 | [9] -0.006 | [10] 0.084

CSNK2B (UniProt P67870)
active: [2] 0.408
inactive: [1] -0.004 | [3] 0.003 | [4] -0.013 | [5] 0 | [6] -0.054 | [7] 0.114 | [8] -0.004 | [9] -0.015 | [10] -0.016

Source: the supplement of paper PMC10849652
